Reference: ChEMBL document CHEMBL4513216, “Probing the Open Global Health Chemical Diversity Library for Multistage-Active Starting Points for Next-Generation Antimalarials” (ACS Infect Dis, 2020)
The whole screen tested about 68,000 compounds, of which about 2,700 (4%) showed an effect of 50% or more. Only a selection was taken, and strong results are over-represented in it overall.

Test system: Plasmodium berghei
Experiment: Screen against P. berghei liver stage (PbLuc), transformed with Luciferase, at 2uM
Assay type: functional, HepG2
Conditions: tested at 2 uM

SMILES	INHIBITION [%]
OCCNc1cc(-c2ccccc2)ncn1	-7.01
O=C([C@@H]1CCO[C@@H]2CCN(Cc3cccs3)C[C@H]21)N1CCCCO1	27.44
Cc1cc(C)n(CC2CN(CC(=O)N3CCC3)CCO2)n1 (stereo unspecified)	-9.17
CC(NC(=O)c1ccoc1)C(=O)N(C)Cc1ccsc1 (stereo unspecified)	-56.89
CNC(=O)[C@@H](c1ccccc1OC)N1CCC[C@H]1C(=O)NC(C)(C)C	-1.63
Cc1ccc(-c2ncc(CNc3cnccc3CO)s2)cc1	-13.13
CCN(CC)C(CNC(=O)c1c(C)noc1C(C)C)c1ccsc1 (stereo unspecified)	-25.61
O=c1c2sccc2nc2n1CCN(Cc1ccccc1C(F)(F)F)CC2	26.56
Cc1nc(CN2CCOC3(CCCC3)C2)oc1C	20.49
CC[C@@H]1N(Cc2ccc(OC)cc2)CCC[C@]12CCC(=O)N2CCOC	25.75
Cc1nc(-c2ccccc2C)n(CC(=O)NC2CCCC2)n1	31.57
Cc1cc(CN2CC[C@H]3[C@H]2CCN3S(C)(=O)=O)oc1C	-12.98
COc1c(C2CCCN2Cc2nccn2C)c(C)nn1C (stereo unspecified)	56.47
CN(CCCNC(=O)c1cccc(OCC(N)=O)c1)CC(F)(F)F	-163.17
CC(=O)N1CCC2(CCCN(S(=O)(=O)c3ccc(F)cc3)C2)C1 (stereo unspecified)	-8.04
CCCC(=O)N1CCC(O)(Cn2c(CC)nc3ccccc3c2=O)CC1	-64.2
CCNC(=O)NC1CCCN(c2ccc(C)cc2)C1=O (stereo unspecified)	10.63
Cc1ccc2nc(CN3CCCC3c3cccnc3)cc(O)c2c1 (stereo unspecified)	50.59
CCOc1nnc(CN2CCC(c3cc4ccccc4[nH]3)CC2)s1	38.33
CCn1cnnc1C1CCN(C(=O)c2ccoc2C)CC1	70.27
O=C1N(CC2CCCCC2)CCCC1(O)CN1CCc2[nH]ncc2C1 (stereo unspecified)	29.9
N[C@H]1CN(C(=O)c2ccc(Cl)cc2F)C[C@@H]1C1CC1	19.54
Cn1nc2c(cc1=O)CN(CCOc1ccccc1C#N)CC2	-45.4
O=C(c1cccc(NCCO)c1)N1CCOCC1	10.74
CCOc1ccc(NC2CCN(C3CC3)C2=O)cn1 (stereo unspecified)	-13.8
COc1cccc(-c2noc(C3CCN(CC4CCCCC4)C3)n2)c1 (stereo unspecified)	30.29

SMILES	INHIBITION [%]
CCN1CCC2(C=C(C(=O)NC3CC3)c3ccccc32)CC1	57.95
CCc1ccc(S(=O)(=O)Nc2cn(C)cc(Br)c2=O)cc1	11.28
CN(C)C(=O)[C@H]1CCS(=O)(=O)[C@@H]2CN(c3ncc(F)cn3)C[C@H]12	32.26
Cc1nc(-c2ccc(S(=O)(=O)N3CCC4(CC3)OCCO4)cc2)co1	13.93
CC(C)C(=O)N1CCCC1C(=O)Nc1ccc(F)c(F)c1 (stereo unspecified)	55.29
CCc1ccc(O)c(C(=O)N2CCN(CC(=O)N(CC)CC)CC2)c1	-19.78
c1cncc(-c2noc(CN3CCCC(Cn4cncn4)C3)n2)c1 (stereo unspecified)	-9.22
CN(CC(F)(F)F)C(=O)CN1CCC(c2cc3ccccc3[nH]2)CC1	-17.18
NC1CCc2nc(-c3ccncc3)nc(Nc3cccc(F)c3)c2C1 (stereo unspecified)	-23.54
Cc1nnc2n1CCN(Cc1c(Cl)ccc3cccnc13)C2	5.28
Cc1cccc(S(=O)(=O)N2C[C@@H]3C[C@H](C(=O)NC4CCC4)[C@H](C2)O3)c1	12.57
CCN(Cc1ccncc1)C1CCCN(Cc2ccc(F)cc2OC)C1 (stereo unspecified)	51.42
N[C@H]1CN(CCOc2ccc(F)cc2)C[C@@H]1C1CC1	55.85
Cc1ccc(OCCCC(=O)Nc2nonc2C)cc1C	-9.17
CCc1nnc(CN(CC)C(=O)C2CC(=O)N(C3CC3)C2)o1 (stereo unspecified)	10.02
CC(C)c1noc(-c2ccc(NC(=O)NCC(O)C(C)C)cc2)n1 (stereo unspecified)	-10.44
CCCc1cc(NCCCC2CCOC2)n2nccc2n1 (stereo unspecified)	26.35
CNC(=O)c1nc(CN2CCOC(CCCC(C)C)C2)no1 (stereo unspecified)	-65.52
Cc1cc(CN(C)C2CCCN(Cc3noc(C)n3)C2)no1 (stereo unspecified)	80.46
O=C(c1ccncc1F)N1CC[C@@H]2OC(COCC3CC3)CC[C@@H]21 (stereo partly specified)	27.08
COc1cccc(-n2cc(CN(C)C(=O)c3cnc(O)cn3)cn2)c1	-6.27
CCCN1C[C@H](NC(=O)c2cccs2)[C@@H](c2ccc(OC)cc2)C1	53.65
CS(=O)(=O)c1ccc(OCCCN2CCc3cncnc3C2)cc1	20.53
CC1CN(C(=O)NCCCn2cncn2)CCO1 (stereo unspecified)	-7.02
O=C(NCCc1cccs1)[C@]12COC[C@H]1CN(C1CCOCC1)C2	17.24
